# Bioassay records as filed in PubChem BioAssay.
# Only some compounds are listed: those with a hit (about 4.7% of all), similar ones and a draw of the others.
# HSP90 refold inh – HSP90 refolding inhibition in rabbit reticulocyte lysate; luciferase refolding luminescence, 3 h; inhibition, % at 5.6 µM; 290,000 compounds, 0.91% hits;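 active means inhibition above the screen-wide mean plus 3 SD, computed separately per campaign, cut at about 16% in these data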;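 further: 0% = DMSO wells and 100% = 60 µM geldanamycin wells; inhibitors lower the luminescence because luciferase stays unfolded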
# EBV LMP1 NFkB – reduces LMP1-driven NF-kappaB luciferase signal. LMP1-induced NF-kappaB luciferase reporter cells, luminescence. inhibition, % at 12.5 µM. 350,000 compounds, 0.69% hits. AID 504558; in the data active means inhibition above about 41%;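 further: 0% = neutral control wells and 100% = reference inhibitor control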
# HSF1 activator – increases HSF-1 driven luciferase reporter signal; AID 504408; NIH3T3-HGL HSF-1 luciferase reporter, MG132, 8 h; 100% = twice DMSO control signal; activation, % at 9 µM; 300,000 compounds, 1.7% hits;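 active means mean replicate activation of at least 50% with a set share of replicates each reaching 50%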;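 further: 0% = median of the neutral control wells and 100% = twice that signal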
# HSF1 inh – HSF1 inhibition; activity change, negative = inhibition, % at 7.5 µM (by protocol); 300,000 compounds, 0.77% hits; NIH3T3-HGL HSE-luciferase, MG132-induced, luminescence 8 h; hits give low values;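 active means more than half of replicate wells show activity change below -50%, luminescence cut by over half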;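 further: luciferase reports HSF-1 transcriptional activity via heat shock element; 0% = median of DMSO wells and -100% = zero luminescence signal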
# TROY NFkB inh – inhibitors of TROY-dependent NF-kB signaling; AID 1347056; 360,000 compounds, 0.98% hits; inhibition, % at 10 µM; Q293 LMP1-TROYcd NF-kB luciferase reporter, 4 h;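 active means compounds whose plate-normalised and pattern-corrected inhibition of the luciferase reporter signal at the single screening dose is 50% or more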
# TWEAK-Fn14 inh – inhibitors of TWEAK-Fn14 interaction signaling; TWEAK-stimulated Fn14 reporter cells, luciferase luminescence, 8 h; inhibition, % at 10 µM; 360,000 compounds, 2% hits; AID 1159606; in the data active means inhibition above about 50%
# Starred values were filed as active, the others as inactive; . = no result given.
SMILES,HSP90 refold inh,EBV LMP1 NFkB,HSF1 activator,HSF1 inh,TROY NFkB inh,TWEAK-Fn14 inh
CC(C)n1nnnc1C1c2ccccc2C(=O)N1CCOc1ccccc1 (stereo not given),.,.,.,.,-51,-14
COC(=O)CCS(=O)(=O)c1nc(-c2ccccc2)cc(C(F)(F)F)n1,1,-37,-94,-94*,12,91*
OCCN1CCN(C(=S)Nc2ccccc2)CC1,5,1,-10,-5,3,-11
C(=N\Nc1nc2ccccc2[nH]1)/c1ccc2ncccc2c1,4,34,41,15,17,28
CC(C)n1c(SCC(=O)N2c3ccccc3Sc3ccccc32)nc2c1c(=O)n(C)c(=O)n2C,-5,13,6,-2,12,-16
CCOc1ccc(S(=O)(=O)NCCC(=O)OC(C)C(=O)N2CCc3ccccc32)cc1 (stereo not given),-3,3,56*,15,20,6
Cc1ccccc1CSCC1Nc2ccc(C(=O)NCCc3ccccc3)cc2NC1=O (stereo not given),.,-4,.,.,0,4
O=C(N/N=C/c1cccc([N+](=O)[O-])c1)c1ccc(Br)cc1,2,-2,9,15,-45,-31
CSc1cccc(NC(=O)c2cccc3cccnc23)c1,-4,-35,54*,27,-57,-36
Cc1ccc(C2=NNC(C(O)C(O)C(O)C(C)O)S2)cc1 (stereo not given),0,-16,75*,38,-95,-19
O=C1NC(Cc2ccc(O)cc2)c2nc3cc(Cl)ccc3c(=O)n2-c2cc3ccccc3cc21 (stereo not given),.,-46,.,.,13,41
Cc1ccc(S(=O)(=O)N2CCC(=O)N([C@H](COCc3ccc(Cl)cc3)C(C)C)CC2)cc1,.,.,.,.,-7,1
COC(=O)c1cn(NC(=O)CCC2CCCC2)c(=O)c2ccccc12,2,1,-81,-77*,0,14
CCOC(=O)c1ccc(-c2ccc(N3C(c4cccc(OC)c4)=Cc4ccc(F)cc4C3CC(C)=O)cc2)cc1F (stereo not given),.,.,.,.,29,36
CCN(C[C@H]1N[C@@](CC)(C(=O)OC)[C@H]2C(=O)N(C)C(=O)[C@@H]12)S(=O)(=O)c1ccc(C(C)(C)C)cc1,.,1,.,.,-3,54*
CC(=O)Nc1cccc(NC(=O)c2ccc3c(c2)CCN3S(=O)(=O)c2ccccc2)c1,-3,-9,12,-2,-5,12
Cc1nnc(N/N=C/c2ccccc2F)n1N,4,-1,38,15,-41,4
Cc1ccc(-c2csc(NC(=O)c3ccc4c(=O)n5c(nc4c3)CCCCC5)n2)cc1,-1,28,-13,-8,-26,70*
O=C(/C=C/c1ccccc1)NC(NC(=S)Nc1cccc(Cl)c1)C(Cl)(Cl)Cl (stereo not given),-2,56*,14,7,34,63*
CC(=O)c1ccc2c(c1)CC1(C2)Cc2cc3c(cc2C1)C(=O)CC3 (stereo not given),.,5,.,.,51*,57*
CC(C)[C@H](NC(=O)Cc1ccccc1)C(=O)OCc1cc(=O)n2c(n1)sc1ccccc12,5,15,-78,-72*,19,11
O=C(NC(c1ccc(Cl)cc1)c1cccnc1)C1CCN(CCOc2ccc(Cl)cc2Cl)CC1 (stereo not given),.,.,.,.,31,-43
COC(=O)c1c(C)n(-c2ccc(OC)cc2)c2ccc(O)cc12,-4,16,-30,-24,39,52*
CN(NS(=O)(=O)c1ccc(Br)cc1)c1nc(C(F)(F)F)nc2ccccc12,4,7,-7,-3,58*,18
O=C(O)CCC(=O)NNC(=O)CCCOc1ccc(Cl)cc1Cl,7,-4,-1,5,-6,97*
CCOC(=O)c1c(C)n(-c2ccc(C)cc2)c2c(CC(C)=O)c(Br)c(OC)c(O)c12,6,-1,65*,36,-10,-14
[O-][n+]1ccccc1SCc1ccccc1,.,0,4,1,-6,15
COc1cccc(C(NC(C)=O)c2nc(-c3ccc4ccccc4c3)cs2)c1 (stereo not given),.,.,.,.,6,14
